Experimental data published in the supplement of paper PMC6555819.

tested on: VDR homodimer (NR concentration 270 nM); experiment: PBM binding z-score (relative to random genomic background probes); higher = stronger binding; sequences stand for … in GC…GCGATTGACAGCGTAGAATGAAGG
Summary of the method: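 Binding z-scores were set against random background probes. The data came from custom Agilent 4×180K protein-binding microarrays carrying double-stranded probes with 34-nt variable regions, incubated 1 h with ligand-free nuclear receptor dimers. Partner-specific antibodies detected binding, and scanned fluorescence was regression-normalized.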

Sequence	PBM binding z-score
AGAATGAGGTTATACGTAGATCATGGAAGAAAGT	0.975
ACTCGGAGGACAAAGGTCCGAGCTACGCCAGTGA	-0.261
TGAATGAGGTTGTAAGATCAGGGAACGTTGCAAA	-0.21
TCTTGTAGATCAACAGGAGGTTTAGAAAGATCGA	-0.584
CAAACTAGTTCACGAAAGGTCAAAGTCGAATGAC	4.41
GCTCGGAGAACAAGGTCAGAGCTTTGTCCGTAGA	0.151
TTACCAAGCTGAAGGTCGTTGATCCCTCTGTAGA	0.305
ACTAGTTGGTCAGCTGAGGTCACACATAATTCGG	3.19
TCTAGCAGGCCAGAGGGTCTCTCAAGAGGTACGG	-0.83
AGAACGAAGGCACGCTGAGTTGATAGCAGAGTAG	-0.212
ACTATTAGTTGACTTAGGGCAACCTATACGACGC	0.34
GGAACGAGGGCATACGAGTTGATAGCATGGCGAT	2.37
AGAATGAGGTTACCAAAGATCAGGCAAACGCTTG	-0.192
GGAGCGAGGGCAAAGTTGATAGCATCTGTCGACG	0.99
TTACCAAGGTGAGCTGAGGTCGTTGGTCCAACTC	2.56
TCTTGTAGATCAGCAGGTTAAGAATGCTGGCCAA	-0.438
CCGACTTGGGCAAGGTTACCATAACGCACAGCCA	0.117
CTCGAAAGGTCGCTTGAGGTGAGTATACGGATAA	0.912
TCTTGTAAATCAAGCAGGTTAAGAAAGCCTGAGT	-0.0324
TCTCGGAGGACACGAAGGTGAGAGCTTTCCAGAG	-0.501

Sequence	PBM binding z-score
CCTACAGGGCCAAAAAGGTCATTGATGCCGATAA	3.43
AGAATGAGGTTATACGTAGAGCAGGGAAGAAAGT	0.731
GGAACGAGGGCATTCGAGTTGATAGCCTGGCGAT	3.28
CCTGCTAGGTCAATTGTCAGCTAAAGCAGCTCGC	-0.128
ATCTCTAGGTAGAAGTTCAGTGAATCCCGAGGAT	1.28
TCGAGTAGGTTAGGGGCATTCACAATGGCGTCGA	1.04
TCATATAGGTTATACAGGTGAAAGTCGGCATCTA	0.534
ACAGACAGGTGATGAAGGTAACTCACGCTATCAT	0.0793
CCTACTGGGCCCAAGGTCATTGATTCCAATGCTC	2.48
ACAGACAGGTGATGAAGGTAATTCAGGCTATCAT	-0.369
AGAACGAGGGCACGCTGACTTGATAGCAGAGTAG	0.649
ATATCTAGGTAAAGATAGTTCAGTGAATGCAAAT	0.327
GCTGCAAGGTCAGGTTGGTCAGCTAACGGGTACG	1.23
GTACCAAGGTGAATAGGTCGTTGTTGAGTAGGCG	0.168
TAGCTTAGGTCAGATCGGGCCAGTATACGCTATA	-0.357
GATACAGGGTCAGCTAGAGGCCGGAGTATGGAAA	0.333
ATCTCTAGTTAAGACTCAGTTCAGTGAAGAACGC	1.67
GCTAGCAGGCCATTCGGGTCACTCAATGACGGGC	1.2
AGCTCTAGGTAACCAAGTTCAGTGAATGCCGAAC	2.43
